PubChem BioAssay AID602310 (National Center for Advancing Translational Sciences (NCATS), 2012)
Out of some 410,000 compounds screened, about 310 (0.076%) were called active. About 2% were inconclusive and are not listed. The call rests on the fitted dose curve; in most records, active means well fitted curve in the direction sought with a large enough effect; inconclusive means small, poorly fitted or top-dose-only effect; inactive means flat fitted curve, though single readings scatter. Shown is part of a subset that was picked to be rich in actives.

molecular target: DNA dC->dU-editing enzyme APOBEC-3G (Homo sapiens) (UniProt Q9HC16); experiment: qHTS for Inhibitors of Vif-A3G Interactions: qHTS; settings: HeLa A3G-eYFP + Vif (tagged APOBEC3G with the HIV-1 protein that degrades it), YFP fluorescence, overnight; series mostly up to 46.1 µM; activity, negative = active: at the top concentration; further: nearly all actives have a fitted effect of over 60% in size;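 on activity, negative = active: hits raise eYFP signal because A3G escapes Vif-driven loss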
Sequence (Q9HC16 whole entry, looked up): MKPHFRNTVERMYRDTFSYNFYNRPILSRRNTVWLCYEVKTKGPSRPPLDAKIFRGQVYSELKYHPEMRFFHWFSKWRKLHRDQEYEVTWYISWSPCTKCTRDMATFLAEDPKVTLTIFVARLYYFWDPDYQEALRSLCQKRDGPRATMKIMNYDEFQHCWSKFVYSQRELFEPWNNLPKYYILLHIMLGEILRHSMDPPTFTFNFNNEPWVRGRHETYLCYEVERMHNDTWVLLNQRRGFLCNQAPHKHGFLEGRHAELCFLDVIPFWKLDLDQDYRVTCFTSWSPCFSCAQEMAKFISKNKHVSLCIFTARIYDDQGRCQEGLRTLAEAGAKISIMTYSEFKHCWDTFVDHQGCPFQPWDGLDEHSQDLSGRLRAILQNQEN
Outline: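 Read-out is eYFP fluorescence (Ex 488/Em 500-530) from Vif-expressing HeLa A3G-eYFP cells; more signal means A3G escaped Vif-mediated degradation. Cells plated overnight, compound pinned in, incubated overnight at 37 deg C.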
On the % scale 0 is the no-effect control and ±100 the full control effect; potency means the concentration at half of the fitted maximal effect.

activity, negative = active, inactive:
Cc1ccccc1NC(=O)c1c(NC(=O)c2ccccc2F)sc2c1CCC(C)C2 (stereo not given) 2.58%, O=C(C[n+]1ccncc1)c1ccc2c(c1)CCCC2 -7.56%, COc1ccc(N2CCN(c3nc(-c4ccccc4F)nc4ccccc34)CC2)cc1 1.44%, CCc1cccc(CC)c1NC(=O)Cn1c(=O)c(-c2cc(C)ccc2NC(C)=O)nc2ccccc21 2.05%, COC(=O)c1ccccc1NC(=O)c1cnn(-c2ccc(F)cc2)c1-n1cccc1 -4.09%, C=C1C=C(C(F)F)n2ncc(C(=O)NCCc3ccccc3OC)c2N1 1.18%, Cc1ccc(C)c(Cn2c(C(=O)O)c(CNCc3cccs3)c3ccccc32)c1 5.36%, Cc1ccccc1CSCCNC(=O)C1CCN(S(=O)(=O)Cc2ccccc2)CC1 2.97%, CCCCOc1ccc(C(=O)N2CC(=O)Nc3ccc(Br)cc3C2c2ccc(F)cc2)cc1 (stereo not given) -0.538%, Cc1csc(NCC(=O)c2c[nH]c3ccccc23)n1 -3.43%, COc1ccc(CNC(=O)Cn2nnc(-c3ccc(S(C)(=O)=O)cc3)n2)cc1 2.9%, CCCCCn1c(=O)[nH]c2cc(C(=O)Nc3ccc(F)cc3)ccc2c1=O 3.51%, CCN(CC)c1ccc(/C=C/c2c(C)cnc3ccc(C)cc23)cc1 -14.3%, Cc1ccc(CSc2oc(-c3cccs3)nc2S(=O)(=O)c2ccc(C)cc2)cc1 -5.68%, O=C(O)C1=C/C(=C/C=[N+]2c3cc(O)c(O[C@H]4OC(CO)[C@@H](O)[C@@H](O)[C@@H]4O)cc3C[C@@H]2C(=O)[O-])C[C@H](C(=O)O)N1 (stereo not given in full) 1.5%, Cc1ccc(S(=O)(=O)c2nc(-c3ccco3)oc2SCC(=O)Nc2ccc(F)cc2)cc1 -4.15%, CCN1CCN(c2ccc(/C=C/c3ccnc4ccccc34)cc2)CC1 1.79%, CCOc1ccccc1NC(=O)CN1CCN(S(=O)(=O)c2ccc(Br)cc2)CC1 1.45%, CCS(=O)(=O)N1CCc2cc(C(=O)NCc3ccc(C)cc3)ccc21 1.84%, COc1ccc(-c2nc(=N)sn2-c2ccccc2)cc1 -12.4%, Cc1cc(C)cc(NC(=O)CSc2nc3nccnc3c(=O)n2CCc2c[nH]c3ccccc23)c1 6.02%, CCOC(=O)N1CCc2c(sc(NCc3cccc(F)c3)c2C(=O)Nc2ccccc2OCC)C1 -3.66%, COc1cc(C)ccc1OCCSc1nc2ccc(NC(=O)c3ccc(C)cc3)cc2s1 -1.22%, CC(=O)c1ccc[n+](C(C)CCC(C)[n+]2cccc(C(C)=O)c2)c1 (stereo not given) 4.94%, COc1ccc(-c2[nH]c3c(c2-c2c(-n4cccc4)n(C)c(=O)n(C)c2=O)c(=O)n(C)c(=O)n3C)cc1 4.14%, O=C1COc2ccc(-c3csc(-c4ccc(Cl)cc4)n3)cc2N1 -0.481%, CCOC(=O)c1ccc(NC(=O)C2CC(=O)NC(=Nc3ccc(C)c(C)c3)S2)cc1 (stereo not given) 1.17%, COc1ccc(CCNC(=O)Cn2c(=O)cc(C(F)(F)F)c3c(C)nn(C)c32)c(OC)c1 4.39%, COc1cc2[nH]c(C)c(CCN3CCN(c4ccccc4)CC3)c2cc1OC 1.15%, CCOC(=O)c1c(C)[nH]c(C)c1S(=O)(=O)NCC(=O)NCc1cccc(C)c1 -0.939%, COC(=O)c1ccc(OC)c(Cn2c(=O)n(Cc3ccccc3)c(=O)c3c2c2cc(OC)ccc2n3C)c1 -5.74%, CC(C)(C)C1CCC(NC(=O)c2cnn3c2NC(=C2CC2)C=C3C(F)F)CC1 (stereo not given) 2.17%, COc1cc(OC)c(OC)cc1/C=C/c1nc2ccccc2c(=O)n1-c1ccc(Br)c(C)c1 -5.3%, CCOc1cccc2c1N[C@@H](c1ccc(C(=O)O)cc1)[C@H]1CC=C[C@@H]21 1.39%, COc1ccc(CC(=O)NCCc2sc3nc(-c4ccc(OC)cc4)nn3c2C)cc1 7.95%, ClC/C=C/C[n+]1ccccc1Cl 3.06%, Cc1ccc(Cn2cnc3c(cnn3C(C)(C)C)c2=O)c(F)c1 -1.28%, Cc1cc(C)c2oc(C(=O)Nc3c(C(=O)Nc4ccccc4)oc4ccccc34)cc(=O)c2c1 3.43%, CCc1ccc(C(=O)CC2(O)C(=O)N(CCc3ccccc3)c3ccc(Br)cc32)cc1 (stereo not given) -13.6%, CN(C)c1ccc(/C=N\Nc2ccc([N+](=O)[O-])cc2[N+](=O)[O-])cc1Cl 3.64%, CCCCNC(=O)Cn1c(SCc2cccc(Cl)c2)nc2ccncc21 0.68%, O=C1CN(C(=O)Nc2ccccc2C(F)(F)F)C(c2ccccc2)c2c(sc3c2CCCC3)N1 (stereo not given) -1.24%, CCN(CC)/[N+]([O-])=N/OCOC(=O)Cc1c(C)n(C(=O)c2ccc(Cl)cc2)c2ccc(OC)cc12 -2.29%, OCC(O)C(O)C(O)C(O)C=Nc1ccc(/C=C/c2ccnc3ccccc23)cc1 (stereo not given) -13.5%, CCCCN(CC)CCCNC(=O)Cn1ncc2c([nH]c3ccc(C)cc32)c1=O 1.92%, COc1cc2c(=O)c(S(=O)(=O)c3ccc(C(C)C)cc3)cn(Cc3ccccc3C)c2cc1OC -1.18%

Potency, active:
CCN(CC)C(=O)CSC(Nc1cccc(F)c1)=C(C#N)C#N 12.6 µM, CC(C)OC(=O)c1ccc(NCc2cc(O)ccc2O)cc1Cl 12.6 µM, O=C(OC12CC3CC(CC(C3)C1)C2)c1ccc(NCc2cc(O)ccc2O)cc1 6.31 µM, CCCN(CCC)c1nc2c(C)cccn2c(=O)c1/C=C1/SC(=S)N(Cc2ccco2)C1=O 3.16 µM
